From PubChem BioAssay
Rv3671c inh = Rv3671c (M. tuberculosis) protease inhibition | inhibition, % at 5.96 µM | hit rate 0.048% among 320,000; in the data active = inhibition above about 38%;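 note: extracellular domain of Rv3671c used as enzyme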
FadD28 binding = inhibitors of Mycobacterium tuberculosis FadD28 bisubstrate binding; AID 588549; FadD28 bisubstrate probe binding, fluorescence polarization; hit rate 0.22% among 360,000; inhibition, % at 12.5 µM; in the data active = inhibition above about 8.5%, passing the limit was not always enough
BioA inh = inhibitors of Mycobacterium tuberculosis BioA enzyme | AID 602481 | purified M. tuberculosis BioA enzyme, plate reader | inhibition, % at 9.99 µM | hit rate 0.096% among 360,000; in the data active = inhibition above about 40%
UGM FP inh = blocks M. tuberculosis UGM enzyme. P9WIQ1. purified UGM, fluorescence polarization probe displacement. inhibition, % at 10 µM. hit rate 0.06% among 320,000; in the data active = inhibition above about 10%, passing the limit was not always enough
Target sequence (P9WIQ1 whole entry, looked up): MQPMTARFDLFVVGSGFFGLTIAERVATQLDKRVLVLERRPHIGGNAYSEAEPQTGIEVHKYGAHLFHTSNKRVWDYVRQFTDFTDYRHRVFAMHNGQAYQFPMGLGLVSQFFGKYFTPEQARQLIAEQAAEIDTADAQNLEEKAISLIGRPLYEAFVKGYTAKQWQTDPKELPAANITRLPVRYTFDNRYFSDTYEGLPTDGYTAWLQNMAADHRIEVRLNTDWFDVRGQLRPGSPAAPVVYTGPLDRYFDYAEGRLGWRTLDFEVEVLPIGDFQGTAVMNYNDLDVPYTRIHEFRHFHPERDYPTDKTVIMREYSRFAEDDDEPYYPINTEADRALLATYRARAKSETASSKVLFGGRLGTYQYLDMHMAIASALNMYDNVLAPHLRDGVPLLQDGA
Y pestis TopoI = inhibitors of Yersinia pestis topoisomerase I; Y. pestis Topo-I cleavage product accumulation, plate reader; activity, % at 10 µM; hit rate 0.064% among 360,000; AID 504884; in the data active = activity above about 50%, passing the limit was not always enough
RecA splice inh = inhibitors of M. tuberculosis RecA intein splicing | P9WHJ3 | cell-free RecA intein splicing, fluorescence | inhibition, % (no concentration beside the values) | hit rate 0.75% among 290,000 | AID 2221; in the data active = inhibition above about 30%
GFP chromophore = counter-screen: blocks GFP chromophore formation; cell-free GFP chromophore formation, fluorescence; hit rate 83% among 2,100; shares compounds with RecA splice inh; EC50, µM; call rule not given here
A number is an active result; i = inactive; nt = no result given. Shown are actives, neighbours in structure and some others; about 0.82% of the full set was active somewhere.

SMILES	Rv3671c inh	FadD28 binding	BioA inh	UGM FP inh	Y pestis TopoI	RecA splice inh	GFP chromophore
Cc1cc(=O)n(C2CCS(=O)(=O)C2)[nH]1 (centres undefined)	i	i	nt	i	i	93.4	3.79
Cc1noc(C)c1S(=O)(=O)Nc1ccc2c(c1)CC(=O)N([C@H](C)CO)C[C@H](C)[C@H](CN(C)C(=O)Nc1ccc(C(F)(F)F)cc1)O2	nt	nt	i	nt	nt	nt	nt
CC(=O)N(C1=C(N)C(=O)c2ccccc2C1=O)c1ccccc1	i	i	i	i	i	87	4.3
CC(=O)Nc1ccc(S(=O)(=O)/N=C2\C(=O)c3ccccc3C([O-])=C2n2cc[n+](-c3ccccn3)c2)cc1	i	i	i	i	i	85	6.1
O=[N+]([O-])c1c(Nc2ccc(O)cc2)cc(Cl)c2nonc12	i	i	i	i	i	95.3	1.01
COc1ccc(-c2nc(C#N)c(NCc3cccnc3)o2)cc1OC	i	i	i	i	i	i	nt
COc1cccc(S(=O)(=O)N[C@@H]2C=C[C@@H](CC(=O)NCc3ccc(Cl)cc3)O[C@@H]2CO)c1	nt	nt	i	nt	nt	nt	nt
CC(=O)/C(=C/c1ccccc1)C(=O)Nc1ccccc1C	i	i	i	i	i	i	nt
Cc1ccc(CS(=O)(=O)c2ncc(Cl)c(C(=O)Nc3ccc(OC(F)F)cc3)n2)cc1	i	i	i	i	i	i	nt
Cc1ccc(C(=O)c2coc3cc([N+](=O)[O-])c(O)c([N+](=O)[O-])c23)cc1	i	i	nt	i	i	34	37
O=C1C(=O)c2ccccc2C([O-])=C1[n+]1ccccc1	i	i	i	i	i	84	6.9
CC(NC(=O)CCC(=O)Nc1ccccc1O)c1ccccc1 (centres undefined)	i	i	i	i	i	i	nt
FC(F)(F)c1ccc2c(c1)N(CCCN1CCN(CCCl)CC1)c1ccccc1S2	i	i	nt	i	i	63	17
Cc1cccc(NC2=C(NC(=O)c3ccccc3)C(=O)c3ccccc3C2=O)c1	i	i	i	i	i	72	6.5
O=C(Cc1cc(=O)[nH][nH]1)N/N=C/C=C/c1ccccc1	i	i	i	i	i	85	18
COCC(=O)Nc1ccc2c(c1)OC[C@@H](C)N(Cc1ccccc1OC)C[C@H](C)[C@@H](OC)CN(C)C2=O	nt	nt	i	nt	nt	nt	nt
CCCNC(=O)Nc1ccc2c(c1)OC[C@H](C)N(Cc1ccc(-c3ccccn3)cc1)C[C@H](C)[C@H](OC)CN(C)C2=O	nt	nt	i	nt	nt	nt	nt
CCOc1ccc(NC(=O)C(c2ccccn2)N(C(=O)CCl)c2ccc(F)cc2)cc1 (centres undefined)	i	i	nt	i	i	66	15
O=[N+]([O-])c1cc(C(F)(F)F)ccc1N1CCCC(O)C1 (centres undefined)	i	i	nt	i	i	i	nt
COc1ccccc1S(=O)(=O)Nc1ccc2c(c1)OC[C@@H](C)NC[C@@H](C)[C@@H](OC)CN(C)C2=O	nt	nt	i	nt	nt	nt	nt
Cc1ccc(NC(=O)c2cc(NC(=O)c3ccccc3C(=O)O)ccc2N2CCCCC2)cc1	i	i	nt	i	i	i	nt
O=C(C[C@@H]1C=C[C@H](NC(=O)Nc2ccccc2F)[C@H](CO)O1)NCc1ccc(Cl)cc1	nt	nt	i	nt	nt	nt	nt
O=c1c(Cl)nc2cc(Cl)ccc2n1CCNc1ncc(C(F)(F)F)cc1Cl	i	i	nt	i	i	67	0.31
Cc1nnc(NC(=O)CCS(=O)(=O)c2ccccc2)s1	i	i	i	i	i	i	nt
CN(C)C(=O)c1cccc(-c2ccc3c(c2)[C@@H]2[C@@H](CCN2C(=O)C2CC2)[C@@H](CO)N3)c1	nt	nt	i	nt	nt	nt	nt
O=C1NC(=O)C(=Cc2cc3c(cc2[N+](=O)[O-])OCO3)C(=O)N1	i	i	i	i	i	39	i
CCC(=O)Nc1ccc2c(c1)C(=O)N(C)[C@@H]1CC[C@H](CC(=O)N[C@@H](C)c3ccccc3)O[C@@H]1CO2	nt	nt	i	nt	nt	nt	nt
CC(=O)N(C)C[C@H]1Oc2ncc(-c3ccc(C(=O)N(C)C)cc3)cc2C(=O)N([C@@H](C)CO)C[C@@H]1C	nt	nt	i	nt	nt	nt	nt
CS(=O)(=O)c1ncc(Cl)c(C(=O)Nc2ccc3ccccc3c2)n1	nt	i	nt	nt	i	30.9	12.4
CNC[C@@H]1OCCCC[C@@H](C)Oc2ccc(NC(=O)Nc3ccc(C(F)(F)F)cc3)cc2C(=O)N([C@@H](C)CO)C[C@H]1C	nt	nt	i	nt	nt	nt	nt
